Results on 39 compounds are retold here after PubChem BioAssay (NCI).

Where “and” joins values, the source holds several entries; their conditions need not be identical. Identical values can stand only once. About 83,000 compounds went through this panel and 20% of them were active in at least one assay; those are over-represented in the sample as a whole.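 Testing used 96-well plates and a 48-hour single-concentration exposure. Example: -40 means 40% of the starting cells died.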 Calls of active or inactive are those of the source. How the source made its calls: active means growth percent below 10; inactive means the rest.

This assay deals with HL-60(TB) leukemia. Put plainly: NCI-60 one-dose screen, 48 h (100 = growth as untreated, 0 = no growth, -100 = all killed). Particulars: 10 µM unless noted.
As to `CC(C)C1C2=C(NCCN1C(=O)Cc1ccccc1)C(C)(C)N(Cc1ccccc1)C2=O` (centres undefined), the growth was 100% (inactive).

With `CCCCCCCC/C=C/CCCCCCCC1=NC(C)(C)CN1C(C)(C)CO`, the growth was -59.8% (active).

On to `O=C(N/N=C/c1cc(Cl)ccc1O)C(=O)N/N=C/c1cc(Cl)ccc1O`, for which the growth is 46.1% (inactive).

In the case of `CCN(CC)CC(C)(C)C(=O)/C=C/c1ccc(Cl)c(Cl)c1`, the growth is -10.2% (active).

With `CN(C)c1ccc2nc3ccc(N)cc3[n+](-c3ccccc3)c2c1`, the growth was -5.21% (active) and 4.22% (active).

For `C#CC[C@@H]1C[C@]2(C)[C@H]3CC=C4[C@H]5[C@@H](C)[C@H](C)CC[C@]5(C(=O)NCCCCN)CC[C@@]4(C)[C@]3(C)CC[C@H]2C(C)(C)[C@H]1OC(C)=O`, the growth is 21.3% (inactive).

Take `O=C(Nc1ccc(S(=O)(=O)NC2CCCCCC2)cc1)C(c1ccccc1)S(=O)(=O)c1ccc(F)cc1` (centres undefined): the growth was -12.4% (active).

As to `CCN(CC)CCn1c(=N)n(CC(O)c2ccc(Cl)c(Cl)c2)c2ccccc21` (centres undefined), the growth is 71% (inactive).

Consider `CN1C(=O)/C(=C/c2cn(-c3ccccc3)nc2-c2ccccc2)SC1=S`, for which the growth was 109% (inactive).

For `CC(=O)Nc1ccc(CC[C@H]2CCC/C=C/[C@@H]3C[C@H](O)C[C@H]3[C@H](O)/C=C/C(=O)O2)cc1`, the growth is -9.6% (active).

As for `Cc1ccc(NC(=O)c2ccc(CN3CCN(C)CC3)cc2)cc1Nc1nccc(-c2cccnc2)n1`, the growth is 107% (inactive) and 89.8% (inactive).

Take `S=C(Nc1ccc(-c2nc(N3CCOCC3)c3cccn3n2)cc1)Nc1cccnc1`: the growth is 59.9% (inactive).

Regarding `CC(=O)c1ccc(NCC(=O)Nc2ccccn2)cc1`, the growth was 109% (inactive).

With `O=C(Nc1ccc(F)cc1F)c1cc(Br)ccc1O`, the growth was -36.2% (active).

Consider `CC(=O)Nc1ccc(C(=O)/C=C/c2ccc(N(C)C)cc2)cc1`, for which the growth is 104% (inactive).

For `Cn1c(=O)n(-c2ccc(C(C)(C)C#N)cc2)c2c3cc(-c4cnc5ccccc5c4)ccc3ncc21`, the growth was 10.3% (inactive) and -11.9% (active).

In the case of `COc1ccc2c(CCC(c3ccccc3)c3ccccc3)c3[n+](cc2c1OC)CCc1cc2c(cc1-3)OCO2`, the growth was -40.6% (active).

`COc1ccc(-c2ccc(NNC(=O)c3ccc(F)cc3)nn2)cc1OC`: the growth was 46.9% (inactive).

Consider `O=C(Nc1cccc(C2=NCCN2)c1)c1ccc(OCCCOc2ccc(C(=O)Nc3cccc(C4=NCCN4)c3)cc2)cc1`, for which the growth was -27.3% (active).

As for `COc1cc(CNC(=O)CCCC/C=C/C(C)C)ccc1OCc1nnc(Nc2ccccc2F)o1`, the growth was 89.7% (inactive).

For `C#Cc1ccc(-n2c(/C=C/c3ccc(Cl)c(F)c3)nc3ncccc3c2=O)cc1`, the growth is -35.9% (active).

For the compound `c1ccc(CO[C@H]2CO[C@H]3[C@@H]2OC[C@H]3OCc2ccccc2)cc1`, the growth is 88.4% (inactive).

On to `COc1cc(/C=C/C(=O)Nc2cccnc2Nc2cc(OC)c(OC)c(OC)c2)cc(OC)c1OC`, for which the growth was 89.1% (inactive).

Take `N=C(N)N=Nc1ccc(O)cc1`: the growth is 69% [100 µM] (inactive).

As for `COC(=O)C1=C(C(=O)ONCCN(C)C)C2C=CC1(C(Cc1ccccc1)Nc1ccc(F)cc1)O2` (centres undefined), the growth was 35.8% (inactive).

Take `O=C1c2cccc3cccc(c23)C(=O)N1Nc1nc(NC2CCCCC2)nc(N2CCOCC2)n1`: the growth was 101% (inactive).

`O=C(c1ccccc1)c1ccc(Cl)c([N+](=O)[O-])c1`: the growth was 40.8% (inactive).

With `COC(=O)[C@]1(C)CCC[C@]2(C)[C@H]3C[C@H]4C(C(C)C)=C[C@]3(CC[C@H]21)[C@H]1[C@@H]4[C@@H](OCCC#N)CC[C@@H]1OCCC#N`, the growth is 2.28% (active).

On to `CCN(CC)CCSc1nc(-c2ccccc2)c(C#N)c(=O)[nH]1`, for which the growth was 114% (inactive).

`C(#CCN1CCOCC1)CCCN1CCOCC1`: the growth was 93% (inactive) and 127% (inactive).

In the case of `O=[N+]([O-])c1ccc(N/N=C/c2c(O)ccc3ccccc23)nc1`, the growth was 9.55% (active).

On to `CC(=O)CC(=O)OC/C=C(/C)CCC=C(C)C`, for which the growth was 124% (inactive).

Turning to `COc1ccc(/C=c2\sc3n(c2=O)C2C(NN=3)N(C)C(=O)N2C)cc1` (centres undefined), the growth was -47.5% (active).

Turning to `O=Nc1ccc(NO)c2ccccc12`, the growth was 108% (inactive) and 26.9% (inactive).

On to `O=C1NN(C(=O)c2ccc(Cl)cc2)C(c2ccccc2)=N/C1=C\c1ccc(F)cc1`, for which the growth was -3.45% (active).

In the case of `N#Cc1nc(-c2ccccc2)oc1S(=O)(=O)N1CCOCC1`, the growth was 5.5% (active).

In the case of `COc1ccc(C2C(C#N)=C(N)Oc3c2ccc2ccccc32)cc1` (centres undefined), the growth is 22.9% (inactive).

As for `CC1=NN(c2nc(SCC(=O)Nc3nc4ccc(C)cc4s3)nc(-c3ccccc3)c2C#N)C(=O)C1`, the growth was 111% (inactive).

On to `CC1=NC2=CC=CC3=NC(C(Cl)(Cl)Cl)=NC(=N1)N23`, for which the growth is 25.2% (inactive).
